The text below walks through data of PubChem BioAssay.

Unmarked numbers belong to inactive results. How the calls were made is not given here.

The experiment relates to Aerobactin synthetase IucA (Klebsiella pneumoniae hvKP1). In words: IucA enzyme inhibition, primary screen, biochemical, Spectrum library (AID 1346200).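 Further: 100% = wells without compound and 0% = wells lacking enzyme.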 The note with it: malachite green pyrophosphate, A620, at 8 µM, active compounds read low.
Take `Oc1c(I)cc(Cl)c2cccnc12`: the activity remaining was 126%. As to `Nc1ccn(C2O[C@H](CO)[C@@H](O)[C@H]2O)c(=O)n1` (stereo not given in full), the activity remaining was 101%. Then `COc1ccc(C(=O)O)c(O)c1OC`, with 93.8%; and `N[C@H](C(=O)O)[C@@H]1CC(Cl)=NO1`, with 112%. With `C=C1C(C2(C)C=CC(=O)C(C)(C)C2CC(=O)OC)CC[C@@]2(C)[C@H](c3ccoc3)OC(=O)C3OC132` (stereo not given in full) the figure was 105%; with `CC(=O)O[C@@H]1CC2C(C)(C)C=CC(=O)[C@]2(C)C2CC[C@@]3(C)[C@H](c4ccoc4)OC(=O)C4OC43[C@@]21C` (stereo not given in full), 119%; with `CC[C@H](CCC(C)[C@H]1CCC2C3CCC4C[C@@H](O)CC[C@]4(C)C3CC[C@@]21C)C(C)C` (stereo not given in full), 102%.

With `N[C@@H](Cc1cc(I)c(Oc2cc(I)c(O)c(I)c2)c(I)c1)C(=O)O`, the activity remaining is 117%. For `Cc1ccc(O)cc1`, the activity remaining is 102%.

As to `COC(=O)[C@H](c1ccccc1Cl)N1CCc2sccc2C1`, the activity remaining is 119%. On to `Cc1ccc(C(C)C)cc2c(C)ccc1-2`, for which the activity remaining is 121%. As for `CCc1nc(N)nc(N)c1-c1ccc(Cl)cc1`, the activity remaining is 108%.

In the case of `CC1CCC2(OC1)OC1CC3C4CC[C@H]5C[C@@H](O)CC[C@]5(C)C4CC(=O)[C@]3(C)C1C2C` (stereo not given in full), the activity remaining is 94.1%. Then `O=C(O)c1ccc2c(c1)OCO2`, with 101%; and `CC(C)(C)NCC(O)COc1cccc2c1C[C@H](O)[C@H](O)C2` (stereo not given in full), with 103%; and `COc1ccccc1/C=C\C(=O)O`, with 90.4%. With `CC(C)C1CCC(C(=O)N[C@@H](Cc2ccccc2)C(=O)O)CC1` (stereo not given in full) the figure was 118%; with `CCC(C)(C)C(=O)O[C@H]1C[C@@H](C)C=C2C=C[C@H](C)[C@H](CC[C@@H]3C[C@@H](O)CC(=O)O3)[C@H]21`, 106%. Regarding `C=C(CC)C(=O)c1ccc(OCC(=O)O)c(Cl)c1Cl`, the activity remaining was 100%.

With `COc1ccc(-c2cc(=O)c3c(O)cc(O)c(-c4cc(-c5cc(=O)c6c(O)cc(O)cc6o5)ccc4OC)c3o2)cc1`, the activity remaining is 117%.

As for `NC(N)=NCCN1CCCCCCC1`, the activity remaining is 104%. For the molecule `CCNC(=O)CC[C@H](N)C(=O)O`, the activity remaining was 119%. With `CCOC(=O)c1ccc(O)cc1` the figure was 114%; with `COc1cc2c(cc1OC)C1Cc3ccc(OC)c(OC)c3CN1CC2` (stereo not given), 118%.

As for `CCCc1cc(=O)[nH]c(=S)[nH]1`, the activity remaining is 120%.

In the case of `COc1ccc2c(c1)CCC1C2CCC2(C)C1C[C@@H](O)C2O` (stereo not given in full), the activity remaining is 114%.

On to `CC(=O)Oc1cc(-c2coc3cc(OC(C)=O)c(OC(C)=O)c(OC(C)=O)c3c2=O)cc(OC(C)=O)c1OC(C)=O`, for which the activity remaining was 88.1%. With `CCn1cc(C(=O)O)c(=O)c2cc(F)c(N3CCNCC3)nc21` the figure was 91.3%. Then `NCC1CCCCC1CC(=O)O` (stereo not given), with 98.9%; and `Cc1ccc(C(=O)c2ccc(CC(=O)O)n2C)cc1`, with 120%.

In the case of `CCOc1nc2cccc(C(=O)OC(C)OC(=O)OC3CCCCC3)c2n1Cc1ccc(-c2ccccc2-c2nn[nH]n2)cc1` (stereo not given), the activity remaining is 104%.

With `O=c1cc[nH]c(=S)[nH]1`, the activity remaining is 97.7%. With `O=c1ccc2ccc(O)cc2o1` the figure was 94.5%; with `C#C[C@]1(O)CCC2C3CCC4=CC(=O)CC[C@@H]4C3CC[C@@]21CC` (stereo not given in full), 123%; with `CC(=O)NCc1c(I)c(NC(C)=O)c(I)c(C(=O)O)c1I`, 98.7%. Regarding `COc1c(-c2coc3cc4c(cc3c2=O)CC(O)C(C)(C)O4)ccc2c1C=CC(C)(C)O2` (stereo not given), the activity remaining is 112%. With `COc1ccc(-c2cc(C(F)F)nn2-c2ccc(S(N)(=O)=O)cc2)cc1F` the figure was 123%.

On to `Cc1ccc(S(=O)(=O)NC(=O)NN2CC3CCCC3C2)cc1` (stereo not given), for which the activity remaining was 121%. On to `Cc1c(C(N)=O)cc([N+](=O)[O-])cc1[N+](=O)[O-]`, for which the activity remaining was 106%. With `O=C(O)/C=C(\CC(=O)O)C(=O)O` the figure was 89.8%.
